# Measured values reported in PubChem BioAssay (NCATS).
# Several values for one entry are separate records, joined by “and”; a condition that tells them apart may be missing. Equal entries are not always repeated. Results filed as inconclusive are left out. Activity calls are given as the source filed them. Unless noted, the rule behind the calls is not given here.
# Columns and labels:
# [1] = qHTS Assay for Identifying Gametocytocidal Compounds (AID 743244; active = well fitted curve in the direction sought with a large enough effect; an effect the other way counts as inactive or inconclusive;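 note: % is set by controls: 0 for no effect and ±100 for the full control effect; actives lower the fluorescent signal which means gametocytes are killed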); conditions: P. falciparum 3D7 stage III-V gametocytes, alamarBlue, 72 h; max response: stronger effect = lower value
# In short: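 Stage III–V gametocytes of P. falciparum 3D7 were seeded at 20,000 cells/well onto pre-dispensed compounds. After 72 h, 37 °C, 5% CO2, alamarBlue was added for another 24 h.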
# [2] = qHTS profiling of the MIPE4 collection as inhibitors of Plasmodium falciparum (3D7) proliferation (AID 743344);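 note: scaled between DMSO vehicle wells and 0.29 µM artemisinin as full inhibition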; conditions: P. falciparum 3D7 in erythrocytes, SYBR Green DNA fluorescence, 72 h
# In short: (§1)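 Parasite DNA was quantified by SYBR Green I fluorescence (ex 485, em 535 nm) after overnight lysis in saponin/Triton buffer at room temperature. Cultures at 0.3% parasitemia and 2.5% hematocrit were first exposed to compound for 72 h at 37 C; signals were normalised to artemisinin (0.29 uM) and vehicle wells.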
# [3] = qHTS profiling of the MIPE4 collection as inhibitors of Plasmodium falciparum (DD2) proliferation (AID 743345); conditions: P. falciparum Dd2 in erythrocytes, SYBR Green DNA, 72 h
# In short: as §1
# [4] = qHTS profiling of the MIPE4 collection as inhibitors of Plasmodium falciparum (DD2) proliferation (Rep 2) (AID 743346); conditions: P. falciparum Dd2 in erythrocytes, SYBR Green DNA, 72 h
# In short: as §1
# [5] = qHTS profiling for inhibitors of Plasmodium falciparum (HB3) proliferation (AID 743324; active = well fitted curve in the direction sought with a large enough effect; an effect the other way counts as inactive or inconclusive;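 note: 100% = DMSO vehicle wells and 0% = artemisinin-treated control wells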); conditions: Plasmodium falciparum HB3 blood-stage proliferation; at 28.7 µM (top of the series) unless noted
# In short: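 SYBR Green fluorescence (485 ex/535 em) of lysed cultures, incubated overnight at room temperature in the dark, quantifies parasite DNA. Infected erythrocytes at 0.3% parasitemia and 2.5% hematocrit were exposed 72 h; values normalized to DMSO and 0.29 uM artemisinin controls.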
# [6] = at 28.5 µM (top of the series) unless noted
smiles,measurement,setting,value
CCCOc1ccc2nc(NC(=O)OC)[nH]c2c1,max response,[1],-3.98% (inactive)
same,"parasite growth, % of DMSO control",[2]; [6],82.7%
same,"parasite growth remaining, % of DMSO control (lower = more inhibition)",[3]; [6],92%
same,"parasite growth, % of control (lower = inhibition)",[4]; [6],126%
Cc1nccn1CC1CCc2c(c3ccccc3n2C)C1=O (stereo not given),max response,[1],-12.7% (inactive) and -3.64% (inactive)
same,"parasite growth, % of DMSO control",[2]; [6],89.8%
same,"parasite growth remaining, % of DMSO control (lower = more inhibition)",[3]; [6],80.4%
same,"parasite growth, % of control (lower = inhibition)",[4]; [6],40.2%
CC(=O)NC[C@H]1CN(c2ccc(N3CCOCC3)c(F)c2)C(=O)O1,max response,[1],1.95% (inactive)
same,"parasite growth, % of DMSO control",[2]; [6],65.6%
same,"parasite growth remaining, % of DMSO control (lower = more inhibition)",[3]; [6],87.8%
same,"parasite growth, % of control (lower = inhibition)",[4]; [6],51.6%
CC(C)c1nc(CN(C)C(=O)N[C@H](C(=O)N[C@@H](Cc2ccccc2)C[C@H](O)[C@H](Cc2ccccc2)NC(=O)OCc2cncs2)C(C)C)cs1,max response,[1],-4.83% (inactive)
same,"parasite growth, % of DMSO control",[2]; [6],20.4%
same,"parasite growth remaining, % of DMSO control (lower = more inhibition)",[3]; [6],66.3%
same,"parasite growth, % of control (lower = inhibition)",[4]; [6],41.9%
CC1=C(C)C(=O)C(C(CCCCCC(=O)O)c2ccccc2)=C(C)C1=O (stereo not given),max response,[1],-7.88% (inactive)
same,"parasite growth, % of DMSO control",[2]; [6],50.6%
same,"parasite growth remaining, % of DMSO control (lower = more inhibition)",[3]; [6],87.9%
same,"parasite growth, % of control (lower = inhibition)",[4]; [6],46%
CC(C)(S)[C@@H](N)C(=O)O,max response,[1],21.3% (inactive)
same,"parasite growth, % of DMSO control",[2]; [6],106%
same,"parasite growth remaining, % of DMSO control (lower = more inhibition)",[3]; [6],127%
same,"parasite growth, % of control (lower = inhibition)",[4]; [6],76.1%
O=C(NCCO[N+](=O)[O-])c1cccnc1,max response,[1],-6.52% (inactive)
same,"parasite growth, % of DMSO control",[2]; [6],102%
same,"parasite growth remaining, % of DMSO control (lower = more inhibition)",[3]; [6],87%
same,"parasite growth, % of control (lower = inhibition)",[4]; [6],118%
COc1c(O)cc2c(c1O)[C@@H]1O[C@H](CO)[C@@H](O)[C@H](O)[C@H]1OC2=O,max response,[1],0.91% (inactive)
same,"parasite growth, % of DMSO control",[2]; [6],92.9%
same,"parasite growth remaining, % of DMSO control (lower = more inhibition)",[3]; [6],100%
same,"parasite growth, % of control (lower = inhibition)",[4]; [6],81.9%
Cc1cc(=O)c2c(O)c3c(O)cc(=O)c4c3c3c(cc(O)c1c23)C(C)(C)C=4O,max response,[1],-6.69% (inactive)
same,"parasite growth, % of DMSO control",[2]; [6],6.69%
same,"parasite growth remaining, % of DMSO control (lower = more inhibition)",[3]; [6],23.7%
same,"parasite growth, % of control (lower = inhibition)",[4]; [6],13.7%
Nc1cc(C(Cl)=C(Cl)Cl)c(S(N)(=O)=O)cc1S(N)(=O)=O,max response,[1],0.487% (inactive) and -9.48% (inactive)
same,"parasite growth, % of DMSO control",[2]; [6],103%
same,"parasite growth remaining, % of DMSO control (lower = more inhibition)",[3]; [6],102%
same,"parasite growth, % of control (lower = inhibition)",[4]; [6],142%
Cc1cc2cc3c(C)cc(=O)oc3c(C)c2o1,max response,[1],13.8% (inactive)
same,"parasite growth, % of DMSO control",[2]; [6],93%
same,"parasite growth remaining, % of DMSO control (lower = more inhibition)",[3]; [6],95.8%
same,"parasite growth, % of control (lower = inhibition)",[4]; [6],91.1%
C=C(c1ccc(C(=O)O)cc1)c1cc2c(cc1C)C(C)(C)CCC2(C)C,max response,[1],3.99% (inactive)
same,"parasite growth, % of DMSO control",[2]; [6],70%
same,"parasite growth remaining, % of DMSO control (lower = more inhibition)",[3]; [6],81.7%
same,"parasite growth, % of control (lower = inhibition)",[4]; [6],105%
O=C1CCc2ccc(OCCCCN3CCN(c4cccc(Cl)c4Cl)CC3)cc2N1,max response,[1],0.257% (inactive)
same,"parasite growth, % of DMSO control",[2]; [6],29.7%
same,"parasite growth remaining, % of DMSO control (lower = more inhibition)",[3]; [6],65.1%
same,"parasite growth, % of control (lower = inhibition)",[4]; [6],53.7%
CN(C)c1ccc(O)c2c1C[C@H]1C[C@H]3[C@H](N(C)C)C(=O)C(C(N)=O)=C(O)[C@@]3(O)C(=O)C1=C2O,max response,[1],-5.16% (inactive) and -5.04% (inactive)
same,"parasite growth, % of DMSO control",[2]; [6],6.29%
same,"parasite growth remaining, % of DMSO control (lower = more inhibition)",[3]; [6],9.85%
same,"parasite growth, % of control (lower = inhibition)",[4]; [6],6.85%
CC(C)c1ccc2oc3nc(N)c(C(=O)O)cc3c(=O)c2c1,max response,[1],20.5% (inactive)
same,"parasite growth, % of DMSO control",[2]; [6],54.7%
same,"parasite growth remaining, % of DMSO control (lower = more inhibition)",[3]; [6],91.1%
same,"parasite growth, % of control (lower = inhibition)",[4]; [6],71.7%
CCN(CC)CCOc1ccc(Nc2ncc3cc(-c4c(Cl)cccc4Cl)c(=O)n(C)c3n2)cc1,"remaining proliferation (% of control), lower = more inhibition",[5],-0.176%
same,"parasite growth, % of DMSO control",[2]; [6],6.09%
same,"parasite growth remaining, % of DMSO control (lower = more inhibition)",[3]; [6],8.57%
same,"parasite growth, % of control (lower = inhibition)",[4]; [6],10.6%
CCCCN(CCCC)CCC(O)c1cc2c(Cl)cc(Cl)cc2c2cc(C(F)(F)F)ccc12 (stereo not given),"remaining proliferation (% of control), lower = more inhibition",[5],0.576% [at 9.63 µM]
same,"parasite growth, % of DMSO control",[2]; at 9.64 µM (top of the series),7.84%
same,"parasite growth, % of DMSO control",[2]; at 28.5 µM (top of the series),7.96%
same,"parasite growth remaining, % of DMSO control (lower = more inhibition)",[3]; at 9.64 µM (top of the series),8.22%
same,"parasite growth remaining, % of DMSO control (lower = more inhibition)",[3]; at 28.5 µM (top of the series),7.14%
same,"parasite growth, % of control (lower = inhibition)",[4]; at 9.64 µM (top of the series),11%
same,"parasite growth, % of control (lower = inhibition)",[4]; at 28.5 µM (top of the series),10.3%
C[C@H](Cn1cnc2c(N)ncnc21)OCP(=O)(O)O,"parasite growth, % of DMSO control",[2]; [6],171%
same,"parasite growth remaining, % of DMSO control (lower = more inhibition)",[3]; [6],112%
same,"parasite growth, % of control (lower = inhibition)",[4]; [6],107%
O=C(O)CCNC(=O)c1ccc(N=Nc2ccc(O)c(C(=O)O)c2)cc1,max response,[1],7.5% (inactive)
same,"parasite growth, % of DMSO control",[2]; [6],57.4%
same,"parasite growth remaining, % of DMSO control (lower = more inhibition)",[3]; [6],108%
same,"parasite growth, % of control (lower = inhibition)",[4]; [6],88.5%
CNC[C@@H](O)[C@@H](O)[C@H](O)[C@H](O)CO,"parasite growth, % of DMSO control",[2]; [6],65.8%
same,"parasite growth remaining, % of DMSO control (lower = more inhibition)",[3]; [6],123%
same,"parasite growth, % of control (lower = inhibition)",[4]; [6],82.7%
Cc1nc(Nc2ncc(C(=O)Nc3c(C)cccc3Cl)s2)cc(N2CCN(CCO)CC2)n1,"remaining proliferation (% of control), lower = more inhibition",[5],34.2%
same,"parasite growth, % of DMSO control",[2]; [6],13.5%
same,"parasite growth remaining, % of DMSO control (lower = more inhibition)",[3]; [6],65.3%
same,"parasite growth, % of control (lower = inhibition)",[4]; [6],17.6%
